# High-throughput results: PubChem BioAssay, National Center for Advancing Translational Sciences (NCATS)
# LMNA splice mod – qHTS Assay for Modulators of Lamin A Splicing; HeLa LMNA splicing GFP/RFP minigene ratio, 48 h; Potency, µM (highest dose often 46.1 µM), for the others: at the top dose ratio change, negative = inhibition, actives largely listed as inhibitors; hit rate 0.01% among 200,000; AID 1487, 2009; active = well fitted inhibition curve with a large enough effect in the signal ratio, with a control signal flat, not every such curve was filed as active; inconclusive = small, poorly fitted or top-dose-only effect, or effect the other way, or a change in a side signal; the % refers to the signal ratio; also: potency is read from the fitted curve at half-maximal effect; % is scaled to controls: 0 for no effect and ±100 for the full control effect
#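 S3 HeLa cells stably expressing lamin A-EGFP splicing minigene plus DsRed2, 600 cells/well, 48 h compound exposure at 37C. Laser-scanning cytometry; analysed as GFP (500-530 nm)/RFP (575-640 nm) total intensity ratio; 0.5% DMSO vehicle.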
# Tau ThT inhib – qHTS for Inhibitors of Tau Fibril Formation, Thioflavin T Binding; recombinant tau K18 P301L, heparin-induced fibrillization, ThT fluorescence; Potency, µM (titrated, usually from 57.4 µM), inactives show at the top dose activity, negative = inhibition, hits mostly inhibitors; hit rate 2.1% among 270,000; AID 1460, 2008; also: potency is read from the fitted curve at half-maximal effect; % is scaled to controls: 0 for no effect and ±100 for the full control effect; nearly all actives have a fitted effect of over 55% in size
#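 Aggregation was driven by heparin (20 uM final) acting on recombinant tau […] bearing P301L in 100 mM sodium acetate pH 7; fibrils were detected with Thioflavin T.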
# Tau fibril FP – qHTS for Inhibitors of Tau Fibril Formation, Fluorescence Polarization | Microtubule-associated protein tau (Homo sapiens), P10636 | Potency, µM (doses to about 57.7 µM), without a hit: at the highest dose activity, negative = inhibition, actives largely listed as inhibitors | hit rate 0.39% among 280,000 | K18 P301L tau heparin fibrillization, Alexa594 FP, 6 h | AID 1468, 2008; also: potency is read from the fitted curve at half-maximal effect; % is scaled to controls: 0 for no effect and ±100 for the full control effect; nearly all actives have a fitted effect of over 55% in size
#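 FP of Alexa 594-tau after heparin (20 uM) induction. Substrate: human K18 P301L, 15 uM unlabeled, 0.24 uM labeled. Buffer 100 mM sodium acetate pH 7. 6 hr, 37 C.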
# CBFb RUNX1 block – qHTS Assay for Compounds Blocking the Interaction Between CBF-beta and RUNX1 for the Treatment of Acute Myeloid Leukemia. AlphaScreen CBFb-His/RUNX1-biotin binding, biochemical. Potency, µM (top dose mostly 59.8 µM), for inactives: at the top dose activity, negative = inhibition, actives largely listed as inhibitors. 230,000 tested, under 10 active; also: % of control where 0% means no effect
#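 Interaction loss through any mechanism counts as activity. Pre-formed complex of His-CBF-beta and biotin-RUNX1 (30 nM apiece) is incubated with compound 15 min, then with 50 ng nickel and 50 ng streptavidin beads for 90 min before AlphaScreen detection.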
# JMJD2E inh – qHTS Assay for Inhibitors of Human Jumonji Domain Containing 2E (JMJD2E); JMJD2E catalytic domain, FDH-coupled NADH fluorescence (FDH is formaldehyde dehydrogenase); Lysine-specific demethylase 4E (Homo sapiens), B2RXH2; hit rate 1.6% among 230,000; Potency, µM (highest dose often 57.1 µM), for the others: top-dose activity change, negative = inhibition, usual class: inhibitors; active = well fitted inhibition curve with a large enough effect, not every such curve was filed as active; inconclusive = small, poorly fitted or top-dose-only effect, or another doubt; inactive = no such curve, though single readings can be large or run the other way;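 also: potency is read from the fitted curve at half-maximal effect; 0% = wells with enzyme and -100% = buffer wells without enzyme; nearly all actives have a fitted effect of over 50% in size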
# Tau fluor counter – Counterscreen qHTS for Inhibitors of Tau Fibril Formation, Fluorescence Polarization | tau K18 P301L Alexa594 fluorescence, heparin fibrillization | Potency, µM (highest dose often 57.7 µM), for the others: top-dose activity change, negative = decrease | hit rate 0.93% among 280,000 | AID 1463, 2008; also: potency is read from the fitted curve at half-maximal effect; % is scaled to controls: 0 for no effect and ±100 for the full control effect; nearly all actives have a fitted effect of over 55% in size
#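 Human tau K18 P301L (15 uM unlabeled, 0.24 uM Alexa 594-labeled) in 100 mM sodium acetate pH 7 with 20 uM heparin, 6 hr at 37 C. ThT 30 uM added, 1 hr ambient; Alexa 594 FP and total fluorescence read at 555/632 nm.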
# The depositor's hits bear a star; ? = inconclusive; / = no result shown; ! = a repeat was not active; [ ] = another dose, or the depositor's remark. The list is not random: actives were taken first. Their share in the collection is about 3.2%. Unless noted, calls follow the shape of the dose curve; as a rule, active = well fitted curve in the direction sought with a large enough effect; inconclusive = small, poorly fitted or top-dose-only effect, or another doubt; inactive = no such curve, though single readings can be large; an effect the other way counts as inactive or inconclusive.
SMILES,LMNA splice mod,Tau ThT inhib,Tau fibril FP,CBFb RUNX1 block,JMJD2E inh,Tau fluor counter
COc1cc(/C=N/NC(=O)c2cccc([N+](=O)[O-])c2)ccc1OC(=O)c1ccco1,/,?,-1%,-4%,-10%,?
CCOC(=O)c1c(OCC)[nH]c2c1cc(O)c1ccccc12,7%,14µM*,11%,-15%,22µM*,?
C=C(C)COc1ccc(-c2nc(N)ncc2Oc2ccc(OC)cc2)c(O)c1,?,-6%,?,-18%,-8%,?
CC(=O)N1CCCC1c1nc2ccccc2n1Cc1ccccc1Cl (centres undefined),/,4%,6%,/,/,-4%
Cc1ccc(N2CCN(C(=S)c3ccc(-c4ccccc4[N+](=O)[O-])o3)CC2)cc1,/,?,-4%,/,-1%,?
COc1cccc2cc(S(=O)(=O)c3ccc(F)c(C)c3)c(=O)oc12,/,3%,-9%,/,/,-7%
Nc1ccc(N)c(C(=O)O)c1,?,14µM*,?,/,-6%,?
COc1cccc(/C=N/NC(=O)C(=O)NCc2cccnc2)c1O,-11%,-7%,-6%,/,10µM*,-2%
CCc1ncc(/C=C2\C(=O)Nc3ccccc32)[nH]1,/,13µM*,-6%,12%,-9%,-7%
CCOc1ccc2nc(NC(=O)c3nc(SCc4ccccc4C)ncc3Cl)sc2c1,/,-16%,-6%,/,/,-12%
CCCC1=NN2C(=N)/C(=C\c3ccc(SCc4ccco4)o3)C(=O)N=C2S1,10%,10µM*,-12%,/,?,-27%
C(=C\c1ccc2ccccc2n1)/c1ccccc1,?,-10%,-6%,?,?,-11%
Cc1c(NC(=O)Nc2ccc(Cl)c(Cl)c2)sc2nc3n(c(=O)c12)CCC(C)CC3 (centres undefined),/,-1%,?,/,/,?
COc1ccc(/C=N/NC(=O)c2cccc([N+](=O)[O-])c2)cc1OS(=O)(=O)c1ccccc1,?,-13%,-4%,-19%,-5%,14µM*[quencher]
COc1cccc(C2C(C#N)=C(N)Oc3cc(C)[nH]c(=O)c32)c1OC (centres undefined),11%,-13%,-11%,2%,2%,-17%
Cc1ccc(N=C2NC(=O)/C(=C/c3cccn3C)S2)c(C)c1,/,?,10%,-28%,-18%,-3%
COc1cc(NC(=O)C2CCN(c3nnc(C)c4c(C)n(-c5ccccc5)nc34)CC2)cc(OC)c1,/,-11%,9%,/,/,-16%
Nc1ccccc1SC1CC(=O)N(c2ccc(Cl)c(Cl)c2)C1=O (centres undefined),/,5%,28µM*,13%,2%,?
O=C(NCc1ccccc1)c1sc(=S)n2c1[nH]c(=O)c1ccccc12,15%,14µM*,6%,-9%,-3%,?
CC1(OC(=O)C2CCCC2)C(=O)C=C2C=C(c3ccsc3)OC=C2C1=O (centres undefined),/,16µM*,?,?,-2%,?
Cc1sc2ncnc(N/N=C/c3ccc(O)cc3)c2c1C,?,4.5µM*,9%,-15%,-16%,13µM*[quencher]
CCN(CC)[C@@H](C)CN1c2ccccc2Sc2ccccc21,-16%,/,/,-7%[21.7 µM],7.9µM*,/
